Screens (PubChem BioAssay)
Many of the other results were omitted from the sample, so hits are more common in it than they were.
Pf Dd2 growth: inhibitors of Plasmodium falciparum Dd2 growth; P. falciparum Dd2 growth, SYBR Green, 72 h; Potency, µM (highest dose often 28.9 µM), for the others: top-dose activity, negative = inhibition, usual class: inhibitors; 120,000 tested, 4.3% active; AID 1347417; active = well fitted inhibition curve with a large enough effect;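 note: plate controls were DMSO vehicle for no effect and reference drug for full effect; nearly all actives have a fitted effect of over 65% in size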
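Infected erythrocytes (Dd2, 0.3% parasitemia, 2.5% hematocrit final) are added to compound in RPMI-1640/Albumax II medium, grown 72 h at 37C in low oxygen, then lysed with saponin/Triton-X containing SYBR Green and read by fluorescence.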
Starred values were filed as active, the others as inactive; [ ] = remark or other dose. Potency is the fitted concentration of half-maximal effect.

Results for Cc1ccc(N(CC(=O)Nc2ccc(OC(F)(F)F)cc2)S(=O)(=O)c2c(C)noc2C)cc1 ?
Pf Dd2 growth: -15.9%

What do the screens show for `CCC(C)NC(=O)Cc1csc2nc(C)c(-c3cc(C)n(-c4ccc(C)cc4)n3)c(=O)n12` (centres undefined)?
Pf Dd2 growth: inactive

What do the screens show for `CCOC(=O)c1ccc(NC(=O)c2cnn(-c3ccc(C)cc3C)c2C2CCN(C(=O)OC(C)(C)C)CC2)cc1`?
Pf Dd2 growth: 12.6µM*

What do the screens show for `COCC(=O)NC1CCc2nnc(C3CC3)n2CC1` (centres undefined)?
Pf Dd2 growth: inactive

How did O=C(Cn1ccn2nc(-c3ccccc3)c(CO)c2c1=O)N1CCCCCC1 do in these assays?
Pf Dd2 growth: inactive

How did COc1ccc(OC)c(S(=O)(=O)N2CCOCCNC(=O)[C@@H]3CCC[C@@H]32)c1 do in these assays?
Pf Dd2 growth: 44.1%

Results for Brc1ccc(-c2ccnc3nc(-c4cccs4)nn23)cc1 ?
Pf Dd2 growth: -16.8%

Results for O=C(NCCc1ccncc1)C1CN(C(=O)c2ccc(F)cc2)CC12CCOCC2 (centres undefined) ?
Pf Dd2 growth: 18.7%

What do the screens show for `CCc1ccccc1NC(=O)Cn1cc(C(=O)c2ccncc2)c(=O)c2cc(C)ccc21`?
Pf Dd2 growth: inactive

How did Cc1ccc(-c2nnc(CN3CCC4(CC3)CC(=O)N(CC(C)C)C4)o2)n1C do in these assays?
Pf Dd2 growth: 1.8%

How did COc1ccc(-c2nc(C)nc3c2CCN(Cc2cc(C)on2)CC3)cc1 do in these assays?
Pf Dd2 growth: -12.7%

What do the screens show for `O=C(NCc1ccccn1)C1CC(=O)N(c2n[nH]c3cccc(F)c23)C1` (centres undefined)?
Pf Dd2 growth: 7.8%

How did Cc1ccc(C)c(-c2cc3c(=O)n(CCNC(=O)c4c(F)cccc4Cl)ccn3n2)c1 do in these assays?
Pf Dd2 growth: -1.8%

What do the screens show for `O=C(CCC[C@@H]1[C@H]2CCCN3CCC[C@@H](CN1C(=O)Nc1ccccc1F)[C@@H]23)Nc1ccccc1`?
Pf Dd2 growth: -4.5%

Results for CCc1nc2c(c(-c3ccc(O)cc3)n1)CCN(Cc1ccc(OC)cc1)CC2 ?
Pf Dd2 growth: 2µM*

How did C=CCS(=O)(=O)NCc1cccnc1N1CCN(c2ccccc2OC)CC1 do in these assays?
Pf Dd2 growth: -3.3%

How did Cc1noc2ncnc(N3CCC4(CC3)CC(c3ccccc3)CN(C)C4)c12 (centres undefined) do in these assays?
Pf Dd2 growth: 11.2µM*

How did O=C(Nc1cccc(OC(F)(F)F)c1)C1(CCO)CCN(c2ncccn2)C1 (centres undefined) do in these assays?
Pf Dd2 growth: -16.4%

How did COc1ccc(NC(=O)Cn2nc(C(F)(F)F)c3c2CCCC3)cc1OC do in these assays?
Pf Dd2 growth: -6.9%

What do the screens show for `O=C1Nc2ccccc2CN(Cc2ccc(Cl)cc2)C12CCNC2` (centres undefined)?
Pf Dd2 growth: 10µM*

What do the screens show for `COc1ccc(C)cc1Nc1c2c(nc3ccccc13)CCC2`?
Pf Dd2 growth: 12.6µM*

How did CCS(=O)(=O)N1CCC(n2c(C)cnc2C2CC2)CC1 do in these assays?
Pf Dd2 growth: -12.4%

What do the screens show for `CC1=C(C(=O)Nc2ccccc2)C(c2cc(Br)ccc2F)n2ncc(C(=O)Nc3ccccc3)c2N1` (centres undefined)?
Pf Dd2 growth: 1.12µM*

What do the screens show for `Cc1ccc(C2Cn3nnc(C(=O)N4CCC(C(=O)NC5CCC(C)CC5)CC4)c3CO2)cc1` (centres undefined)?
Pf Dd2 growth: -6.9%

What do the screens show for `Cc1cc(C)cc(NC(=O)C2CCN(C(=O)c3cnn(-c4ccccc4)c3-n3cccc3)CC2)c1`?
Pf Dd2 growth: 10.3%

Results for CNC(=O)CCn1ncc2cc(OC3CCc4cccc(-c5cccc(F)c5)c43)ccc21 (centres undefined) ?
Pf Dd2 growth: inactive

Results for O=C1CC(c2ccccc2)N(Cc2ccncc2)CCCN(C(=O)CN2CCCC2=O)CCN1 (centres undefined) ?
Pf Dd2 growth: inactive

Results for Cc1cccc(-c2nocc2CCC(=O)NCc2ccc(F)cc2F)c1 ?
Pf Dd2 growth: inactive

How did O=C(NCCN1CCOCC1)C1CCC(=O)N(CCCc2ccccc2)C1 (centres undefined) do in these assays?
Pf Dd2 growth: -10.5%

Results for Cc1ccc(O[C@H]2COCC[C@H]2NC(=O)c2cc(CC(C)C)nc(N)n2)cn1 ?
Pf Dd2 growth: -8.1%

What do the screens show for `COc1ccc(C2Cn3nnc(-c4noc(-c5ccc(N(C)C)cc5)n4)c3CO2)cc1` (centres undefined)?
Pf Dd2 growth: 19.2%

Results for O=C([C@H]1C[C@H](Oc2ccccc2)CN1Cc1ccc2[nH]ccc2c1)N1CCOCC1 ?
Pf Dd2 growth: -0.8%

How did COCC1CN(C(C)=O)CC12CCN(Cc1c[nH]c3ccccc13)CC2 (centres undefined) do in these assays?
Pf Dd2 growth: -6.2%

What do the screens show for `CCOC(=O)C1=C(C)N=C2SC=C(CC(=O)Nc3ccc(C)c(C)c3)N2C1c1cccc(OC)c1` (centres undefined)?
Pf Dd2 growth: 8.91µM*

What do the screens show for `O=C(O)CCn1ncc2cc(OC3CCN(C(=O)Oc4ccccc4)CC3)ccc21`?
Pf Dd2 growth: inactive

What do the screens show for `COc1ccc(CN2C[C@@H](CO)[C@H](NC(=O)C3CCC3)C2)cc1`?
Pf Dd2 growth: 9.5%

What do the screens show for `COCCN1C(=O)c2cccn2CC1CNC(=O)c1[nH]nc2c1COc1ccccc1-2` (centres undefined)?
Pf Dd2 growth: -4.9%

What do the screens show for `Cc1ccnc(NC(=O)C2c3ccccc3C(=O)N(CC(C)C)C23CCCC3)c1` (centres undefined)?
Pf Dd2 growth: 5.01µM*

Results for Cc1ccc(C)c(C(=O)N2C[C@@H](CO)[C@H](c3ccncc3)C2)c1 ?
Pf Dd2 growth: inactive

Results for O=C(CN1C(=O)NC2(CCOCC2)C1=O)Nc1ccc2c(c1)CCC2 ?
Pf Dd2 growth: 50.9%

How did CCCn1nccc1C(=O)N1CCCC(c2[nH]ncc2Cc2ccccc2)C1 (centres undefined) do in these assays?
Pf Dd2 growth: -9.2%

How did Cc1cc(C)cc(NC(=O)Cn2c(=O)n(CC(=O)NCCc3ccccc3)c(=O)c3ccccc32)c1 do in these assays?
Pf Dd2 growth: 6.2%

Results for O=C(CC1CCCN(c2cn[nH]c(=O)c2)C1)Nc1ccccc1F (centres undefined) ?
Pf Dd2 growth: 18.9%

Results for CCC1=C(c2ccc(C)cc2)S(=O)(=O)N=C1N1CCC(C(=O)NCCc2cccc(OC)c2)CC1 ?
Pf Dd2 growth: 7.94µM*

Results for O=C1Nc2ccccc2CN(CC2CCCCC2)C12CCNCC2 ?
Pf Dd2 growth: 11.2µM*

How did CCn1ccc(C(=O)N2CCC(c3nn(C)c4c3COCC4)CC2)n1 do in these assays?
Pf Dd2 growth: inactive[5.79 µM]

How did Cc1c(C(=O)OCC2CCCCC2)[nH]c2c1C(=O)CC(c1ccc(F)cc1)C2 (centres undefined) do in these assays?
Pf Dd2 growth: -13.4%

Results for Cc1cn2nc(-c3nc(C4CCCN(C(=O)c5ccc(C)s5)C4)no3)cc2c(=O)[nH]1 (centres undefined) ?
Pf Dd2 growth: -12.2%

Results for CN1CC(c2ccccc2)CC2(CCN(C(=O)C3CCOCC3)CC2)C1 (centres undefined) ?
Pf Dd2 growth: -9.1%

What do the screens show for `CCNC(=O)N1CCCCCNC(=O)CC1c1ccccc1` (centres undefined)?
Pf Dd2 growth: 19.7%

How did NC(=O)CN1C(=O)[C@@H]2CN(C(=O)c3ccccc3)CCN2C1=O do in these assays?
Pf Dd2 growth: 6.8%[44.1 µM]

Results for O=C(c1ccc(F)cc1F)N1CCC2(CC1)OCC(C(=O)N1CCCC1)N2C(=O)c1ccco1 (centres undefined) ?
Pf Dd2 growth: -2.7%

What do the screens show for `Cc1ccc(-n2ncc(C(=O)N3CCN(c4ncccn4)CC3)c2C2CCN(C(=O)OC(C)(C)C)CC2)cc1`?
Pf Dd2 growth: 41.3%

What do the screens show for `O=C(c1ccncc1)N1CC2CCC(C1)N2Cc1cccc(-c2ccsc2)c1`?
Pf Dd2 growth: 7.6%
